Source: PubChem (National Center for Advancing Translational Sciences (NCATS))
IL-1B inflam inh: blocks inflammasome-driven IL-1 beta release. hit rate 4.7% among 360,000. THP-1 LPS/ATP IL-1B secretion, AlphaLISA, 16 h; stronger effect = lower value. AID 743279. activity change, % at 57.5 µM; in the data active = activity change below about -50%; inconclusive = mostly about -30% to -49%
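Secreted IL-1B measured by AlphaLISA bead assay after 16 h compound exposure of THP-1 cells; compounds (final up to 57.5 uM) added 1 h before LPS (250 ng/mL) and ATP (1.25 mM) stimulation; lower signal means less secretion.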
HepG2 tox: HepG2 cytotoxicity, counter-screen for TGF-b inhibitors | HepG2 CAGA-GFP viability, ATP luminescence, 18 h | Potency, µM (titrated, usually from 46.1 µM), actives largely listed as cytotoxic | hit rate 0.76% among 410,000
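HepG2 CAGA-GFP cells (1000/well, DMEM with 1% FBS) received compound, then TGF-beta at 500 pg/mL final, and were incubated 18 hours at 37 degrees C. Viability was read by CellTiter-Glo luminescence. Media-only wells were set as complete cell-killing and DMSO as no toxicity.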
DT40 TDP1 CPT: DT40-hTDP1 cell growth loss with CPT | chicken DT40 Tdp1-/-;hTDP1 cells + 20 nM CPT, ATP luminescence, 48 h | Potency, µM (highest dose often 46.2 µM), hits mostly inhibitors | hit rate 12% among 420,000 | AID 686979; note: nearly all actives have a fitted effect of over 55% in size
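Chicken DT40 Tdp1-/- cells stably complemented with human TDP1 were seeded at 400 cells/well in medium containing 20 nM camptothecin, exposed to pin-transferred compounds, and grown at 37 °C for at least 48 hr. Viability was read as ATP luminescence.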
DT40 TDP1 no CPT: qHTS for Inhibitors of human tyrosyl-DNA phosphodiesterase 1 (TDP1): qHTS in cells in absence of CPT; hit rate 15% among 420,000; Potency, µM (series often up to 46.2 µM), most hits filed as inhibitors; DT40 Tdp1-/- hTDP1 cells, no CPT, ATP luminescence, 48 h; note: nearly all actives have a fitted effect of over 55% in size
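Growth kinetics read by CellTiter-Glo luminescence after ≥48 hr at 37 °C. Cells: DT40 Tdp1-/- stably carrying human TDP1, 400 per well, compound exposure in the absence of CPT (DMSO vehicle).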
S-ASM inh: inhibitors of human secretory acid sphingomyelinase; P17405; placental ASM, HMU-PC fluorogenic substrate, 60 min; Potency, µM (titrated, usually from 57.5 µM), hits mostly inhibitors; hit rate 0.006% among 340,000; AID 504937
Target sequence (P17405 47-631 limits assumed): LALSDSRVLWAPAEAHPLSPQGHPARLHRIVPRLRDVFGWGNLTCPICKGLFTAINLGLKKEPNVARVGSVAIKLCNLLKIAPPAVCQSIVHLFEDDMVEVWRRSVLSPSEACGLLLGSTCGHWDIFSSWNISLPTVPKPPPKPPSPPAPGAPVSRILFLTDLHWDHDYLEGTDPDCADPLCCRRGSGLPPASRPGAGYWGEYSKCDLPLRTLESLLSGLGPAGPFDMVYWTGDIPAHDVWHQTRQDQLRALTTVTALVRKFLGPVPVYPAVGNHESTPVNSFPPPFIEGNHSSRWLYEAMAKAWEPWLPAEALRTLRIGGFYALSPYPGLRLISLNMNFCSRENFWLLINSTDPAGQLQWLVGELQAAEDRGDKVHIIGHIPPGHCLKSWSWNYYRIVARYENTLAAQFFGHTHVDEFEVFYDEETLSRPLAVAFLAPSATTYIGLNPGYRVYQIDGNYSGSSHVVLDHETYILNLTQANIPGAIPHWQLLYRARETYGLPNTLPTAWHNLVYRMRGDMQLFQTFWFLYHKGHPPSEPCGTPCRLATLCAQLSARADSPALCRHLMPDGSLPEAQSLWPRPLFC
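HMU-PC0 cleavage (9 uM final) by human placental ASM, 60 min at 37 °C following 10 min compound exposure at RT; stopped at pH 10, fluorescence Ex 386/Em 447 nm.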
TGFb SMAD3 inh: TGF-b pathway inhibition; Potency, µM (top dose mostly 46.1 µM), most hits filed as inhibitors; hit rate 1.2% among 410,000; HepG2 CAGA-GFP TGF-b/SMAD3 reporter, GFP fluorescence, 18 h; TGF-beta stimulated, 500 pg/mL final; note: nearly all actives have a fitted effect of over 65% in size
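Using HEPG2 CAGA-GFP reporter cells at 1000 cells/well, we pinned test compounds, stimulated with recombinant TGF-beta (500 pg/mL final) and measured total well GFP after 18 h.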
A number is an active result; i = inactive; ? = inconclusive; nt = not tested or not shown. An excerpt weighted towards active compounds, which were near 19% of everything screened. Unless noted, calls come from the whole dose curve; as a rule, active = well fitted curve in the direction sought with a large enough effect; inconclusive = small, poorly fitted or top-dose-only effect, or another doubt; inactive = no such curve, though single readings can be large; an effect the other way counts as inactive or inconclusive.

SMILES | IL-1B inflam inh | HepG2 tox | DT40 TDP1 CPT | DT40 TDP1 no CPT | S-ASM inh | TGFb SMAD3 inh
CC1(C(=O)NS(=O)(=O)C2CC2)CCN(C(=O)c2c(F)cccc2F)C1 (stereo unspecified) | i | i | i | i | nt | i
c1ccc2c(c1)oc1c(Nc3ccc4c(c3)OCCO4)ncnc12 | i | i | 8.9µM | ? | i | i
N#CCc1ccc(OC(=O)c2cnccc2C(F)(F)F)cc1 | i | i | i | i | i | i
O=C(NCc1ccccc1Cl)C(=O)NCC(c1ccc2c(c1)OCO2)N1CCOCC1 (stereo unspecified) | nt | i | ? | ? | nt | i
Cc1ccccc1SCC(=O)Nc1cc(C(F)(F)F)ccc1N1CCOCC1 | -70 | i | ? | ? | i | ?
CCOc1ccc(Oc2ccccc2NC(=O)CN2C(=O)NC3(CCCC3)C2=O)cc1 | i | i | ? | ? | i | i
CC(C)C[C@@H](COCc1ccc(F)cc1)N1CCN(C(=O)c2cccc(C(F)(F)F)c2)CCC1=O | i | nt | ? | ? | nt | nt
CN(C)c1nc(N)c([N+](=O)[O-])c(NCC2CCCO2)n1 (stereo unspecified) | nt | i | i | i | i | i
COc1ccc(-c2ccc(CN3C(C(C)C)C(=O)N(Cc4cn(Cc5ccco5)nn4)CCS3(=O)=O)cc2)cc1OC (stereo unspecified) | i | i | ? | ? | nt | i
COc1cc(Nc2nc3c(S(=O)(=O)c4ccc(C)c(C)c4)nnn3c3ccsc23)cc(OC)c1 | nt | i | 9.2µM | 13µM | nt | i
Nc1nc(-c2ccccc2)cc(-c2ccccc2O)n1 | -60.7 | i | ? | ? | ? | ?
CC(=O)c1c(N2CCN(CCO)CC2)nc(=S)n(-c2ccccc2)c1C | i | i | i | i | i | i
CCOC(=O)c1ccc(NC(=O)COCc2cc(-c3ccc4c(c3)OCO4)on2)cc1 | nt | i | i | i | nt | i
O=C(Nc1ccccc1Cl)Nc1ccnn1C1CCN(C(=O)CCN2CCCO2)CC1 | i | i | i | i | i | i
CS(=O)(=O)N1c2ccccc2[C@]2([C@@]34C[C@H]5C(=O)N[C@@H](Cc6ccccc6)C(=O)N5[C@@H]3N(S(C)(=O)=O)c3ccccc34)C[C@H]3C(=O)N[C@@H](Cc4ccccc4)C(=O)N3[C@H]12 | i | i | i | i | i | i
O=C(c1cn(-c2ccccc2)nc1-c1cccs1)N(CCO)Cc1ccccc1 | i | i | i | 18.4µM | i | i
COc1cc(C(=O)N2CC(=O)Nc3ccc(C)cc3C2c2ccc(F)cc2)cc(OC)c1OC (stereo unspecified) | nt | i | ? | ? | nt | i
O=C(COC(=O)c1cc(Br)ccc1O)c1ccc(F)cc1 | i | i | i | i | i | i
Fc1ccc(NC(=S)Nc2cccc3ccccc23)cc1 | i | i | i | ? | i | i
CCCCN(C=O)c1c(CC)nc2ccc(C(=O)Nc3cc(-c4ccccc4)ccc3OC)cn12 | -70 | i | ? | 16µM | nt | 7.1µM
CCOC(=O)C(C)C1(O)c2ccccc2-c2ncccc21 (stereo unspecified) | i | i | i | i | i | i
Cc1ccc(-c2noc(CN(C(=O)c3ccc(C(C)(C)C)cc3)C(C)C)n2)cc1 | nt | i | ? | ? | nt | i
Cc1ccc(-c2nc3ccc(Cl)cn3c2CC(C)(C)C)cc1 | i | i | ? | i | nt | i
O=C(NCCCn1ccnc1)c1ccc(N2CCCCCC2)c([N+](=O)[O-])c1 | i | i | 18.4µM | ? | i | i
Clc1ccccc1CN(Cc1ccccc1)C(c1cccs1)c1nnnn1C1CCCC1 (stereo unspecified) | ? | i | ? | 20.6µM | i | i
SMILES | IL-1B inflam inh | HepG2 tox | DT40 TDP1 CPT | DT40 TDP1 no CPT | S-ASM inh | TGFb SMAD3 inh
CC1=C(C(=O)N(C)C)CC(CC(=O)NC(c2ccccc2)c2ccccc2)C(=O)N1Cc1ccc(F)cc1 (stereo unspecified) | i | i | ? | 18.4µM | nt | i
Nc1cccc[n+]1C(c1ccnc2ccccc12)[n+]1ccccc1N | nt | i | 1.1µM | 1µM | nt | ?
COc1cc(CNc2ccc3[nH]c(=O)[nH]c3c2)ccc1OCc1ccc(F)cc1 | i | i | ? | i | i | i
COc1ccc(-c2nc3ccccc3c(=O)n2NC(=S)N(C)C)cc1 | i | i | 12µM | 12µM | i | i
CCn1c(C)nc([N+](=O)[O-])c1Sc1ccc(F)cc1 | ? | i | ? | 16µM | i | i
CCOC(=O)[C@H]1[C@H]2COc3ccc(Br)cc3[C@@H]2N2C(=O)N(c3ccccc3)C(=O)[C@@]12C | i | i | 18µM | i | i | i
Cc1[nH]n(-c2ccccc2)c(=O)c1C(=O)c1ccc([N+](=O)[O-])cc1 | i | i | ? | ? | i | i
Cc1ccc(-n2nc(C)c(C(=O)Nc3cccc(C(=O)NC4CC4)c3)n2)c(C)c1 | i | i | 11.6µM | 8.2µM | i | i
COc1ccc(OC)c(/C=C/c2cc3ccccc3c[n+]2C)c1 | nt | i | 2.82µM | 2µM | nt | i
CCOc1ccccc1NC(=O)CN1CCCCCC1 | i | i | ? | ? | i | i
COc1ccc2[nH]c(=O)c(CNc3ccc(C)cc3C)cc2c1 | i | i | 5.8µM | 20.6µM | i | i
O=C(/C=C/c1ccc(O)cc1)c1cccs1 | nt | nt | 24µM | 24µM | nt | nt
CC1CN(C(=O)/C(=C/c2ccco2)NC(=O)c2ccccc2)CC(C)O1 (stereo unspecified) | i | i | i | i | i | i
COc1ccc(C/C(C)=N/NC(=S)Nc2ccc(C(C)C)cc2)cc1 | i | i | ? | ? | i | i
O=C(C[C@@H]1C/C=C\C[C@@H](Cc2ccc(F)cc2)C(=O)OC[C@@H]2CCCN2C1=O)N[C@H](CO)Cc1ccccc1 | i | i | ? | 23.1µM | i | i
O=C(NCc1ccc(F)cc1)c1cc(-c2ccncc2)nc2ccccc12 | i | i | ? | ? | i | i
O=c1c2cc3c(cc2n(Cc2ccc(Cl)cc2)c(=O)n1Cc1nc(-c2ccccc2)no1)OCO3 | nt | i | i | i | nt | i
Cc1cc(N/N=C/c2ccccc2Cl)nc(NCc2ccccc2)n1 | -68 | i | 4.6µM | 4.1µM | ? | i
Brc1cc(-c2ccccc2)nc(-c2ccccc2)n1 | -84.3 | i | i | i | i | i
Cc1cccc(Nc2ccc(NCc3ccccc3)nn2)c1 | ? | i | ? | i | i | i
CC(=NNC(=S)N1CCC1)c1ccccn1 | i | i | i | i | i | ?
CC1(C)CC(=O)C2=C(C1)N(c1cccnc1)C(N)=C(C#N)C2c1cccs1 (stereo unspecified) | i | i | i | i | i | i
O=c1[nH]c(C2CCN(S(=O)(=O)c3ccc4c(c3)OCCO4)CC2)nc2c1nnn2Cc1cccc(F)c1 | i | i | ? | ? | i | i
